An excerpt weighted towards active compounds, which were near 3.5% of everything screened.
BoNT A protease = BoNT A light chain protease inhibition; hit rate 0.17% among 360,000; AID 588499; inhibition, % at 10 µM; multiplex microsphere protease substrate cleavage, flow cytometry
Anthrax LF inh2 = anthrax lethal factor protease inhibition; P15917; multiplex microsphere protease cleavage assay, LF; inhibition, % at 10 µM; hit rate 0.12% among 360,000; AID 588501
Target sequence (P15917 whole entry, looked up): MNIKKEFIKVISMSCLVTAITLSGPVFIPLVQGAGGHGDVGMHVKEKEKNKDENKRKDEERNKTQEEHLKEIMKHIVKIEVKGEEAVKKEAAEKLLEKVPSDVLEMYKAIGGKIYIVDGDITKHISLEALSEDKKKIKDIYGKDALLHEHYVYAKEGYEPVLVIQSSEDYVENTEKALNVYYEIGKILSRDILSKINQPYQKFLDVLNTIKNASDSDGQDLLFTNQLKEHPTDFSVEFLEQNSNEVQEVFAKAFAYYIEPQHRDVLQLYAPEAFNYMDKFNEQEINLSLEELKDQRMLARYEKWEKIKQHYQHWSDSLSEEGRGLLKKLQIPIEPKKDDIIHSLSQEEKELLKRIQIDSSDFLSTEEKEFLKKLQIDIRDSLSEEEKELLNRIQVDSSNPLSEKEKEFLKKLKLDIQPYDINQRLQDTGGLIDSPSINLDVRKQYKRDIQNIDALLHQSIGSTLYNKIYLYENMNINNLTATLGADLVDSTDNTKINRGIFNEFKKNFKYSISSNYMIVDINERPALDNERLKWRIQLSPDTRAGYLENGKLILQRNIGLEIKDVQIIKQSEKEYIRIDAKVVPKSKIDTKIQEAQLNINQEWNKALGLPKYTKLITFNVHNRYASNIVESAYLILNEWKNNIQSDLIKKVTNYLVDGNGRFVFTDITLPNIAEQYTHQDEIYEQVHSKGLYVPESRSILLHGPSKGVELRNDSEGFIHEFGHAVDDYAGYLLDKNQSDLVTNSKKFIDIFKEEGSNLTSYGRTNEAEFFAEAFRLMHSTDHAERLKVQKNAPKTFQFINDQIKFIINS
Bead autofluor = flagged as autofluorescent in microsphere protease counterscreen; compound autofluorescence counterscreen, microsphere flow cytometry; active compounds read high; fluorescence intensity (test concentration not listed); hit rate 3.1% among 360,000; in the data active = fluorescence intensity above about 16000; inconclusive = no clear call, values can overlap the other calls
BoNT F protease = inhibitors of Botulinum neurotoxin F light chain protease; Multiplex microsphere protease cleavage assay, flow cytometry; inhibition, % at 10 µM; hit rate 0.22% among 360,000; in the data active = inhibition above about 35%, passing the limit was not always enough; inconclusive = no clear call, values can overlap the other calls
Hits are given with their value. Cut-off read from the data, not from the text of the source, unless noted: active = inhibition above about 30%; inconclusive = no clear call, values can overlap the other calls; inactive = below that.

Screening CN(C)S(=O)(=O)c1ccc(C(=O)Nc2ccccc2C(=O)O)cc1 returned BoNT A protease inactive, Anthrax LF inh2 inactive, Bead autofluor inactive and BoNT F protease inactive.
Screening COc1ccc(COC(=O)CNC(=O)C2CCCCC2)cc1F returned BoNT A protease inactive, Anthrax LF inh2 inactive, Bead autofluor inactive and BoNT F protease inactive.
Screening O=C(CN1CCN(C(=O)C2CCN(C(=O)/C=C/c3ccccc3)CC2)CC1)Nc1ccc(F)cc1 returned BoNT A protease inactive, Anthrax LF inh2 inactive, Bead autofluor inactive and BoNT F protease inactive.
Screening O=C1CCc2cc(S(=O)(=O)N3CCN(c4cccc(Cl)c4)CC3)ccc2N1 returned BoNT A protease inactive, Anthrax LF inh2 inactive, Bead autofluor 17938 and BoNT F protease inactive.
For NS(=O)(=O)c1ccc(CCNC(=O)c2ccccc2F)cc1 the results were BoNT A protease inactive, Anthrax LF inh2 inactive, Bead autofluor 16685 and BoNT F protease inactive.
`CCOC(=O)c1sc(NC(=O)C2C3C=CC(C3)C2C(=O)O)nc1C` (configuration not stated) gave BoNT A protease inactive, Anthrax LF inh2 inactive, Bead autofluor 23393 and BoNT F protease inactive.
Screening O=c1cc(CSc2nnnn2-c2ccccc2)nc(Nc2ccc(F)cc2)[nH]1 returned BoNT A protease inactive, Anthrax LF inh2 inactive, Bead autofluor 23279 and BoNT F protease inactive.
`O=C1CC(N2CCOCC2)C(=O)N1c1ccccc1Cl` (configuration not stated) gave BoNT A protease inactive, Anthrax LF inh2 inactive, Bead autofluor inactive and BoNT F protease inactive.
CCN(CC)S(=O)(=O)c1ccc(N2CC(C(=O)NCc3ccco3)CC2=O)cc1 (configuration not stated) was read as BoNT A protease inactive, Anthrax LF inh2 inactive, Bead autofluor inactive and BoNT F protease inactive.
For Cc1cc(C(=O)NCCC2=CCCCC2)no1 the results were BoNT A protease inactive, Anthrax LF inh2 inactive, Bead autofluor 25954 and BoNT F protease inactive.
Screening COc1ccc(C(=O)Nn2c(SCC(=O)NC3CCCCC3)nc3ccccc3c2=O)cc1 returned BoNT A protease inactive, Anthrax LF inh2 inactive, Bead autofluor 20612 and BoNT F protease inactive.
`COc1ccc(OC)c(CN2CCN(C(=O)c3ccc(S(=O)(=O)N4CCCCCC4)cc3)CC2)c1` gave BoNT A protease inactive, Anthrax LF inh2 inactive, Bead autofluor inactive and BoNT F protease inactive.
Screening CCOc1ccc(OCCC(=O)OCC(=O)NC(C)c2ccccc2)cc1 (configuration not stated) returned BoNT A protease inactive, Anthrax LF inh2 inactive, Bead autofluor inactive and BoNT F protease inactive.
`Cc1ccccc1-c1nnc(SC(C)C(=O)NC2CCCC2)o1` (configuration not stated) gave BoNT A protease inactive, Anthrax LF inh2 inactive, Bead autofluor inactive and BoNT F protease inactive.
COc1ccc(NC(=O)CNc2cccc(C#N)c2)cc1Cl was read as BoNT A protease inactive, Anthrax LF inh2 inactive, Bead autofluor inactive and BoNT F protease inconclusive.
For O=C(CSc1nc2ccccc2s1)NC(=O)NCc1ccco1 the results were BoNT A protease inactive, Anthrax LF inh2 inactive, Bead autofluor 22313 and BoNT F protease inactive.
`Cc1cc(/C(=N/O)C(C)(C)NO)ccc1Cl` gave BoNT A protease inactive, Anthrax LF inh2 inactive, Bead autofluor 22038 and BoNT F protease inactive.
Screening CC(C)(C)OC(=O)NCCc1nnc(SCC(=O)Nc2cccc(Cl)c2)o1 returned BoNT A protease inactive, Anthrax LF inh2 inactive, Bead autofluor 22287 and BoNT F protease inactive.
`O=C(OCc1ccccc1)C1CCCN1C(=O)c1cccs1` (configuration not stated) gave BoNT A protease inactive, Anthrax LF inh2 inactive, Bead autofluor inactive and BoNT F protease inactive.
`Cc1[nH]c2ccccc2c1/C=C(\C#N)C(=O)NC(C)c1ccccc1` (configuration not stated) gave BoNT A protease inactive, Anthrax LF inh2 inactive, Bead autofluor 22234 and BoNT F protease inactive.
Screening CNC(=O)c1cc(Oc2ccc(NC(=O)Nc3ccc(Cl)c(C(F)(F)F)c3)cc2)ccn1 returned BoNT A protease inactive, Anthrax LF inh2 inactive, Bead autofluor inactive and BoNT F protease inactive.
For COc1ccc(OC)c(-n2c(O)c(C=NCc3ccc4c(c3)OCO4)c(=O)[nH]c2=O)c1 the results were BoNT A protease inactive, Anthrax LF inh2 inactive, Bead autofluor 16727 and BoNT F protease inactive.
Screening Fc1ccccc1COc1ccc(-c2nnn(Cc3ccccc3F)n2)cc1 returned BoNT A protease inactive, Anthrax LF inh2 inactive, Bead autofluor inactive and BoNT F protease inactive.
`CCCNC(=O)c1ccccc1NC(=O)COc1ccc(OC)cc1` gave BoNT A protease inactive, Anthrax LF inh2 inactive, Bead autofluor 19742 and BoNT F protease inactive.
Screening Cc1nnc(NC(=O)CCSc2ccccc2)s1 returned BoNT A protease inactive, Anthrax LF inh2 inactive, Bead autofluor 16606 and BoNT F protease inactive.
`Cc1ccc(NC2(c3nnnn3-c3c(C)cccc3C)CCCCC2)cc1` gave BoNT A protease inactive, Anthrax LF inh2 inactive, Bead autofluor inactive and BoNT F protease inactive.
Screening Cc1ccc(C(O)c2ncc(-c3ccccc3Cl)[nH]2)c(C)c1 (configuration not stated) returned BoNT A protease inactive, Anthrax LF inh2 inactive, Bead autofluor inactive and BoNT F protease inactive.
For Clc1ccccc1Cn1nnc2c(NCCN3CCOCC3)ncnc21 the results were BoNT A protease inactive, Anthrax LF inh2 inactive, Bead autofluor inactive and BoNT F protease inactive.
COc1cc(OC)c(OC)cc1CNC(C)C(O)c1ccccc1 (configuration not stated) was read as BoNT A protease inactive, Anthrax LF inh2 inactive, Bead autofluor 17763 and BoNT F protease inactive.
Screening CCC(=NCCN1CCOCC1)c1c(O)n(-c2ccccc2C)c(=O)[nH]c1=O returned BoNT A protease inactive, Anthrax LF inh2 inactive, Bead autofluor inactive and BoNT F protease inactive.
Screening CC(NC(=O)COC(=O)c1cn(-c2ccccc2)nc1-c1cccs1)c1ccccc1 (configuration not stated) returned BoNT A protease inactive, Anthrax LF inh2 inactive, Bead autofluor 18189 and BoNT F protease inactive.
COc1cccc(-c2nnc(-c3ccco3)o2)c1 was read as BoNT A protease inactive, Anthrax LF inh2 inactive, Bead autofluor inactive and BoNT F protease inactive.
c1ccc(-n2ncc3c(NC4CCCCCC4)ncnc32)cc1 was read as BoNT A protease inactive, Anthrax LF inh2 inactive, Bead autofluor inactive and BoNT F protease inactive.
COc1cccc(-c2csc(N3CCN(Cc4ccccc4)CC3)n2)c1 was read as BoNT A protease inactive, Anthrax LF inh2 inactive, Bead autofluor 24520 and BoNT F protease inactive.
Screening CCOC(=O)CSc1nnc2n1C(C)(C)Cc1ccccc1-2 returned BoNT A protease inactive, Anthrax LF inh2 inactive, Bead autofluor 16513 and BoNT F protease inactive.
For CCOC(=O)/C(=N\Nc1cc(C(F)(F)F)ccc1Cl)N(CC)CC the results were BoNT A protease inactive, Anthrax LF inh2 inactive, Bead autofluor 20400 and BoNT F protease inactive.
For CCNC(=O)CC1C(=O)N(c2ccc(F)cc2)C(=O)N1CCc1ccc(OC)cc1 (configuration not stated) the results were BoNT A protease inactive, Anthrax LF inh2 inactive, Bead autofluor 20994 and BoNT F protease inactive.
For Cc1ccc(NC(=O)C2CC2C)cc1S(=O)(=O)N1CCOCC1 (configuration not stated) the results were BoNT A protease inactive, Anthrax LF inh2 inactive, Bead autofluor inactive and BoNT F protease inactive.
